# HEK293 tox – cytotoxic in the GLP-1 receptor inverse agonist counter-screen; HEK293 cAMP-luciferase reporter cells, luminescence, 24 h; Potency, µM (titrated, usually from 38.3 µM), without a hit: top-dose activity change, negative = inhibition, hits mostly inhibitors; hit rate 0.13% among 410,000; AID 624418;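 also: loss of luciferase light is scored as toxicity; potency is read from the fitted curve at half-maximal effect; % is scaled to controls: 0 for no effect and ±100 for the full control effect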
#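 Compound-treated cells are incubated 24 hr at 37 deg C under 5% CO2 after a 12 hour attachment period, then luciferase detection reagent is added and luminescence is measured following 12 min at room temperature; lowered signal indicates toxicity.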
# GLP-1R inv ag – inverse agonists of human GLP-1 receptor | P43220 | HEK293 GLP-1R CRE-luciferase, luminescence, 24 h; GLP-1R form is constitutively active | Potency, µM (doses to about 38.3 µM), inactives show top-dose activity change, negative = inhibition, most hits filed as inhibitors | hit rate 1.6% among 410,000; also: potency is read from the fitted curve at half-maximal effect; % is scaled to controls: 0 for no effect and ±100 for the full control effect; nearly all actives have a fitted effect of over 55% in size
#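 Assay principle: reduced luminescence from a cAMP-responsive reporter in HEK293 cells co-expressing a constitutively active GLP-1R. Conditions: 24 hr compound incubation, 37 deg C, 5% CO2.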
# GLP-1R agonist – activates the human GLP-1 receptor. HEK293 GLP-1R CRE-luciferase, luminescence, 4-6 h; cells express a hypersensitive GLP-1R form. Potency, µM (top dose mostly 45.6 µM), for inactives: at the highest dose activation, usual class: activators. P43220. AID 624172. hit rate 0.007% among 380,000; also: potency is read from the fitted curve at half-maximal effect; % of control where 0% means no effect
# ClpP mod – qHTS Assay for Activators of ClpP; ATP-dependent Clp protease proteolytic subunit (Bacillus subtilis (strain 168)), P80244; purified B. subtilis ClpP, FRET peptide cleavage, 20 min; Potency, µM (doses to about 57.5 µM), for the others: top-dose activity change, negative = active; hit rate 1.9% among 340,000; AID 651965, 2013; active = well fitted falling curve with a large enough effect; inconclusive = small, poorly fitted or top-dose-only effect; inactive = no such curve, though single readings can be large or run the other way; also: potency is read from the fitted curve at half-maximal effect; the source files actives as falling curves though it sought activators and does not explain the sign; nearly all actives have a fitted effect of over 65% in size
# Target sequence (P80244 whole entry, looked up): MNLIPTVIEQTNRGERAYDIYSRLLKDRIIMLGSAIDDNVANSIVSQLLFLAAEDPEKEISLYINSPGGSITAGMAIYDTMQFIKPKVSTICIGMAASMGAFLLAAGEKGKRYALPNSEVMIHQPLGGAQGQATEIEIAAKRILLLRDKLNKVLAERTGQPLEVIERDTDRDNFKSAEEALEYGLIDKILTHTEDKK
#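 Purified B. subtilis ClpP, 10 microg/mL final in Tris/HCl pH8 with KCl, BSA, glycerol and Tween-20, cleaved an Abz/nitrotyrosine-quenched decapeptide. Fluorescence (ex 320, em 430) was read at 0 and 20 min at room temperature. Delta was normalized to 5.8 microM ADEP and DMSO/no-enzyme controls.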
# DRD3 agonist – activates the human D3 dopamine receptor; D3R DiscoveRx beta-arrestin cells, luminescence, 90 min; max activation, %; AID 652048; hit rate 0.58% among 410,000; in the data active = max activation above about 30%; also: 0% is about no effect
#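 Agonist mode: compounds and dopamine controls were applied to plated cells for 90 min at 37 degrees C after an overnight attachment at 1500 cells/well. Luminescent read-out followed 30 - 60 minutes at room temperature with DiscoveRx detection reagent.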
# D3 antag – D3 dopamine receptor (human) antagonism; P35462; D3R cells, DiscoveRx beta-arrestin luminescence, antagonist mode; active compounds read low; max response, negative = inhibition, %; hit rate 2.5% among 360,000; AID 652054; in the data active = max response below about -50%; inconclusive = no clear call, values can overlap the other calls; also: % is scaled to controls: 0 for no effect and ±100 for the full control effect
#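 Cells expressing the human receptor were seeded at 1500 cells/well, incubated overnight at 37 degrees C in 5% CO2, then exposed to library compounds with dopamine controls for 90 minutes at 37 degrees C before luminescent detection.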
# Numbers without * were called inactive; u = inconclusive; x = no result given; [ ] = dose if it differs, or a comment. This is a sample that favours compounds with a hit; in the whole collection about 5.7% have one here. Unless noted, calls follow the shape of the dose curve; as a rule, active = well fitted curve in the direction sought with a large enough effect; inconclusive = small, poorly fitted or top-dose-only effect, or another doubt; inactive = no such curve, though single readings can be large; an effect the other way counts as inactive or inconclusive.
SMILES,HEK293 tox,GLP-1R inv ag,GLP-1R agonist,ClpP mod,DRD3 agonist,D3 antag
CC1=C(c2ccc(C)c(C)c2)S(=O)(=O)N(Cc2ccc(C(=O)NCc3ccc(C)cc3)cc2)C1=O,4%,10%,x,11µM*,6,x
COc1cc(OC)cc(C(=O)N2CCC(N3CCN(c4ccccc4)CC3)CC2)c1,3%,-40%,-7%,-1%,8,-63*
COC(=O)[C@]1(Cc2ccccc2)N[C@H](CN(C)C(=O)Nc2ccccc2)[C@@H]2C(=O)N(C)C(=O)[C@@H]21,-3%,-2%,-6%,0%,2,9
CC(=O)Nc1cccc(NC(=O)CSc2ccc(-c3sc(-c4ccccc4)nc3C)nn2)c1,-23%,39%,x,u,0,x
CC(C)=CCC/C(C)=C\CC/C(C)=C\CC/C=C(\C)CC/C=C(\C)CCC=C(C)C,x,x,-5%,x,x,x
O=[N+]([O-])c1cccc(COc2cccc(CN3CCOCC3)c2)c1,7%,-7%[7.66 µM],9%,0%,-37,-65*
CC1(c2nnnn2Cc2ccccc2)CCC(=O)N1Cc1ccco1 (configuration not stated),-4%,13%,4%,0%,-5,-4
Cc1c2cnn(CC(=O)NC(C)C)c(=O)c2c(C)n1Cc1cccc(Cl)c1,7%,1%,x,-16%,1,x
Cc1cc(C)c(S(=O)(=O)N2CCN(C(=O)CCOc3ccccc3C)CC2)c(C)c1,-6%,-3%,1%,0%,1,53
Clc1cc(Br)ccc1OCCCNCc1ccccc1,u,u,21%,-2%,-11,-88*
COc1ccc(Cn2c(=O)[nH]c3cc(C(=O)NCCCN4CCCC4)ccc3c2=O)cc1,62%,u,20%,-16%,-1,-15
COc1ccc([N+](=O)[O-])cc1NC(=S)NC(NC(=O)C(c1ccccc1)c1ccccc1)C(Cl)(Cl)Cl (configuration not stated),u,2.5µM*,-13%,-2%,-18,-80*
Cc1ccc(NC(=S)NC(=O)CC2CC(C)(C)OC2=O)cc1 (configuration not stated),0%,8%,1%,-1%,3,13
CCCCc1nc(NCC2CCCO2)c(C#N)c2c1COC(C)(C)C2 (configuration not stated),-2%,-21%,7%,7.9µM*,7,1
Cn1c(=O)c2cc(NC(=O)CC(C)(C)C)ccc2n1-c1ccccc1F,-5%,-27%,40%,4%,-7,0
Cc1ccc(-c2nnc(N3CCCCC3)c3ccccc23)cc1S(=O)(=O)N(C)C,-8%,10%,14%,1%,2,24
CCCNC(=O)CCC(NS(=O)(=O)c1ccc(C)cc1)C(=O)NCCC (configuration not stated),-5%,-10%,-5%,0%,15,-56*
O=C(c1cccc(F)c1)N1CCN(c2cccc(Cl)c2)CC1,u,u,2%,28µM*,1,5
Cc1ccccc1OCC(=O)Nc1ccc(N2CCN(S(C)(=O)=O)CC2)cc1,-19%,0%,-7%,0%,2,29
COc1ccc2[nH]c(=O)c(CN(CCCN(C)C)C(=O)Nc3ccccc3)cc2c1,-16%,u,-8%,u,1,-6
COc1ccc(C(=O)Nc2ccc(O)c3ccccc23)cc1,-23%,u,-3%,1%,-16,-6
CCC(=O)N1CCCc2cc(S(=O)(=O)N3CCC(C(=O)Nc4ccc(F)c(F)c4)CC3)ccc21,-24%,11µM*,x,0%,-20,x

# Bioassay records deposited in PubChem by National Center for Advancing Translational Sciences (NCATS).
